Experimental data as given in PubChem BioAssay AID1347135 (National Center for Advancing Translational Sciences (NCATS), 2019).
The list shows a part of the results. Records with an inconclusive call do not appear. Activity calls are given as the source filed them. Calls come from the whole dose curve; as a rule, active = well fitted inhibition curve with a large enough effect; inconclusive = small, poorly fitted or top-dose-only effect; inactive = flat fitted curve, though single readings scatter.

assay: qHTS of pediatric cancer cell lines to identify multiple opportunities for drug repurposing: Orthogonal 3D viability screen for SK-N-SH cells; details: SK-N-SH 3D spheroid viability, PI/Hoechst imaging, 72 h
Description: Drug repurposing or repositioning has been offered as a strategy for drug development in oncology programs. This approach has special potential for childhood cancers and other rare or orphan diseases, where the expected return on new drug development has been a disincentive to pharmaceuticals. […] In this project we exploit the poly-pharmacology of drugs to discover new indications via phenotypic screening of a panel of 19 well-characterized cell lines derived from solid tumors seen in children and adolescents. The goal is to identify approved drugs with previously unrecognized anticancer properties that has the potential to reveal new mechanisms and biological processes involved in carcinogenesis or drug resistance. We employed a titration-based paradigm (quantitative high-throughput screening or qHTS), where all compounds were tested at multiple concentrations for their effect on cell viability. Concentration-response curves (CRCs) were derived directly from the primary screen, and both potency and efficacy values were used to identify compounds with robust bioactivity profiles. […] These two assays will be used to validate active compounds and assess the correlation of compound's potency in 2D vs 3D cultures on selected cell lines. Assay Submitter: Nathalia J. Martinez, National Center for Advancing Translational Sciences, National Institutes of Health, Rockville, MD, USA; email: natalia.martinez@nih.gov Shen, M et al. Quantitative high-throughput phenotypic screening of pediatric cancer cell lines identifies multiple opportunities for drug repurposing. Oncotarget 2017 Dec 19;9(4):4758-4772. PMID 29435139.
The cells were obtained from University of North Carolina (UNC), Pediatric Preclinical Testing Program (PPT), and Coriell Institute (CI). qHTS viability in 3D culture: Cells were assayed in phenol red-free growth media at a density of 1,000 cells/well, with the exception of Daoy, and SH-N-SH which were assayed at 1,500 cells/ well. Thirty muL of cells were dispensed into 384-well, ULA, round bottom plates (Corning) using a Multidrop dispenser. Plates were spun down at 1,000 rpm for 1 min and incubated at 37 degrees C, 5% CO2, under a humidified atmosphere for either 24 (Daoy) or 48 hours (all other cell lines) to allow spheroid formation. Ninety-two nanoliter of compounds and controls (neutral control DMSO or positive control bortezomib at final concentrations of 0.5 µM) were subsequently transferred via GNF Pintool. Plates were sealed using a breathable seal (Diversified Biotech, Dedham, MA) and incubated for 72 hours at 37 degrees C. Spheroid viability was first determined by high-content imaging using Hoechst 33342 and Propidium Iodide (PI, ThermoFisher Scientific), followed by addition of CellTiter-Glo 3D (Promega). Specifically, 3 µL/well of PBS containing a 1:500 dilution of both dyes was dispensed using Multidrop. Dyes were incubated for 1 hour before imaging using the Celigo Image Cytometer. Then, 20 µl of CellTiter-Glo 3D were added per well. Plates were incubated for 30 min at RT on a VWR microplate shaker (300 rpm) and analyzed for luminescence intensity using a ViewLux High-throughput CCD imager equipped with clear filters. Image analysis was done using the Celigo Tumorsphere 1+2+3 application software as previously described. […] The data were exported to Excel, and the average fluorescent intensities were used to calculate the ratio of PI over Hoechst, which was used to quantify viability. […]

Question: For COC(=O)Nc1nc2ccc(Sc3ccccc3)cc2[nH]1, which Potency is on record?
Answer: The Potency was 1620 nM (active).

Question: With CC[C@]1(O)C[C@@H]2CN(CCc3c([nH]c4ccccc34)[C@@](C(=O)OC)(c3cc4c(cc3OC)N(C)[C@H]3[C@@](O)(C(=O)OC)[C@H](OC(C)=O)[C@]5(CC)C=CCN6CC[C@]43[C@@H]65)C2)C1 as the molecule, how does the Potency read?
Answer: The Potency was 90.9 nM (active).

Question: Which Potency does the source give for CC1(C)O[C@@H]2C[C@@H]3[C@H]4C[C@@H](F)C5=CC(=O)C=C[C@]5(C)[C@@]4(F)[C@@H](O)C[C@]3(C)[C@]2(C(=O)CO)O1 here?
Answer: Its Potency is 456 nM (active).

Question: Which Potency does the source give for CC(NCc1ccc2c(c1)nc(NC(=O)c1ccc(-c3cn[nH]c3)s1)n2CC(C)(C)O)C(C)(C)C (stereo not given) here?
Answer: Its Potency is 204 nM (active).

Question: For CC[C@H]1CN2CCc3cc(OC)c(OC)cc3[C@@H]2C[C@@H]1C[C@H]1NCCc2cc(OC)c(OC)cc21, which Potency is on record?
Answer: The Potency was 72.2 nM (active).
